Laboratory results taken from the supplement of paper PMC10127200.
Counter-ions that a name gives are not always drawn.

Legend:
Assay in all cases: Euclidean distance of Cell Painting phenotypic profile (signed KS, 77 features) to DMSO centroid (dimensionless distance); 5 or 10 uM (library dependent); higher = stronger phenotypic change vs DMSO (phenoactivity)
Conditions in all cases: 48 h
786-O = system: 786-O
In short: (§1)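 At 10 or 5 uM, as set by the library, and 0.1% DMSO final, compounds were applied for 48 h to five cancer lines and one healthy fibroblast line. Stained cells were imaged confocally at 20X in 9 fields per well, and Harmony extracted 77 features scored as signed Kolmogorov-Smirnov statistics against vehicle wells on the same plate. Profiles underwent plate-position correction, correlation weighting and replicate averaging at the top dose. Phenoactivity is the Euclidean distance from each such profile to the median vehicle profile.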

A549 = system: A549
In short: as §1

DU145 = system: DU145
In short: as §1

FB = system: FB
In short: as §1

HEPG2 = system: HEPG2
In short: as §1

OVCAR4 = system: OVCAR4
In short: as §1

Row | SMILES | Euclidean distance (786-O) | Euclidean distance (A549) | Euclidean distance (DU145) | Euclidean distance (FB) | Euclidean distance (HEPG2) | Euclidean distance (OVCAR4)
1 | C[C@]1(Cn2ccnn2)[C@H](C(=O)O)N2C(=O)C[C@H]2S1(=O)=O [Tazobactam] | 0.708 | 0.639 | 0.78 | 0.984 | 0.41 | 0.673
2 | CC(=O)NS(=O)(=O)c1ccc(N)cc1 [Sulfacetamide Sodium] | 1.12 | 0.648 | 1.22 | 0.694 | 0.673 | 1.05
3 | CO/N=C(\C(=O)N[C@@H]1C(=O)N2C(C(=O)[O-])=C(C[n+]3cccc4c3CCC4)CS[C@H]12)c1csc(N)n1 [Cefpirome sulfate] | 0.835 | 0.636 | 0.405 | 0.989 | 0.508 | 0.689
4 | CCCC(=O)Nc1ccc(OCC(O)CNC(C)C)c(C(C)=O)c1 (stereo not given) [Acebutolol HCl] | 0.96 | 0.8 | 1.23 | 1.3 | 0.817 | 1.34
5 | C[C@@H]1C[C@H]2[C@@H]3CCC4=CC(=O)C=C[C@]4(C)[C@@]3(F)[C@@H](O)C[C@]2(C)[C@@]1(O)C(=O)CO [Dexamethasone (DHAP)] | 1.45 | 2.32 | 2.14 | 1.75 | 0.718 | 1.86
6 | CC(C)Nc1cc(-c2c[nH]c(C(=O)N[C@H](CO)c3cccc(Cl)c3)c2)c(Cl)cn1 | 2.42 | 4.11 | 3.64 | 3.51 | 1.79 | 3.1
7 | CC1=C(C(=O)OC2CCCCC2)C(c2ccc([N+](=O)[O-])cc2)C2=C(CC(C)(C)CC2=O)N1 (stereo not given) | 2.98 | 3.4 | 1.52 | 2.71 | 2.03 | 2.99
8 | CC(=O)OC(C)C[N+](C)(C)C (stereo not given) [Methacholine chloride] | 0.977 | 1.02 | 1.24 | 0.67 | 0.576 | 1.45
9 | Nc1cc(Cl)c(N=C2NCCN2)c(Cl)c1 [Apraclonidine HCl] | 0.986 | 1.57 | 0.828 | 1.25 | 0.638 | 2
10 | Cc1nc(NC(=O)N2CCC[C@H]2C(N)=O)sc1-c1ccnc(C(C)(C)C(F)(F)F)c1 [Alpelisib (BYL719)] | 1.4 | 1.45 | 1.3 | 2.29 | 1.09 | 2.02
11 | C=C1C(=O)[C@]23[C@H](O)[C@H]1CC[C@H]2[C@@]12CO[C@]3(O)[C@@H](O)[C@@H]1C(C)(C)CC[C@@H]2O [Oridonin] | 1.57 | 1.32 | 1.1 | 1.01 | 1.03 | 1.33
12 | COc1ccccc1OCC(O)COC(N)=O (stereo not given) [Methocarbamol] | 1.4 | 0.507 | 1.06 | 0.751 | 1.83 | 0.907
13 | C=CC(=O)Nc1cc(Nc2nccc(-c3cn(C)c4ccccc34)n2)c(OC)cc1N(C)CCN(C)C [Osimertinib mesylate] | 4.85 | 4.05 | 2.93 | 5.59 | 5.06 | 4.46
14 | CC(=O)c1ccc(S(=O)(=O)NC(=O)NC2CCCCC2)cc1 [Acetohexamide] | 0.925 | 0.868 | 0.836 | 1.19 | 0.469 | 0.995
15 | COc1ccc(-c2cc(=S)ss2)cc1 [Anethole trithione] | 1.49 | 1.04 | 1.18 | 1.03 | 0.61 | 1.06
16 | CCS(=O)(=O)N1CC(CC#N)(n2cc(-c3ncnc4[nH]ccc34)cn2)C1 [Baricitinib phosphate] | 1.75 | 0.985 | 1.99 | 1.55 | 0.776 | 0.981
17 | O=c1ccn([C@@H]2O[C@H](COP(=O)(O)OP(=O)(O)OP(=O)(O)O)[C@@H](O)[C@H]2O)c(=O)[nH]1 [UTP. Trisodium Salt] | 1.15 | 0.718 | 0.761 | 0.666 | 1.23 | 0.979
18 | CC(C)Cc1ccc(C(C)C(=O)O)cc1 (stereo not given) [Ibuprofen] | 0.948 | 0.452 | 0.996 | 0.827 | 0.86 | 0.689
19 | CCNC(=O)c1[nH]nc(-c2cc(Cl)c(O)cc2O)c1-c1ccc(OC)cc1 | 2.94 | 3.74 | 2.8 | 3.65 | 3.19 | 2.79
20 | Nc1nc(N)c(N=O)c(OCC2CCCCC2)n1 | 1.11 | 1.58 | 0.998 | 1.01 | 0.792 | 1.38
21 | N[C@@H](CC(=O)N1CCn2c(nnc2C(F)(F)F)C1)Cc1cc(F)c(F)cc1F [Sitagliptin phosphate monohydrate] | 0.554 | 0.819 | 1.11 | 0.644 | 0.395 | 0.956
22 | Cc1cc(Cl)ccc1OCCCC(=O)NO [Droxinostat] | 1.32 | 1.68 | 0.991 | 1.3 | 1.07 | 0.782
23 | COc1cc2c3cc1Oc1c(OC)c(OC)cc4c1[C@@H](Cc1ccc(O)c(c1)Oc1ccc(cc1)C[C@@H]3N(C)CC2)N(C)CC4 [Berbamine] | 2.93 | 3.17 | 2.1 | 3.91 | 2.29 | 2.64
24 | COc1ccnc(C[S+]([O-])c2nc3cc(OC(F)F)ccc3[nH]2)c1OC (stereo not given) [Pantoprazole] | 1.16 | 0.522 | 0.784 | 0.822 | 1.62 | 1.62
25 | CN1CCN(c2ccc(C(=O)Nc3n[nH]c4ccc(Cc5cc(F)cc(F)c5)cc34)c(NC3CCOCC3)c2)CC1 [Entrectinib (RXDX-101)] | 5.06 | 3.73 | 4.31 | 5.6 | 5.43 | 4.97
